PubChem BioAssay (NCATS)
Inconclusive results are not listed. Entries that show only a call come without a potency. The source made the active and inactive calls. Calls follow the shape of the dose curve; as a rule, active = well fitted cell-killing curve with a large enough effect; inconclusive = small, poorly fitted or top-dose-only effect; inactive = flat fitted curve, though single readings scatter.

assay: Cell Viability - LYMP2-012 (AID 982); conditions: LYMP2-012 lymphoblastoid cell viability qHTS; series mostly up to 92.2 µM;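 also: cellular ATP by luciferase luminescence where a drop means cytotoxicity; cells exposed to compound for one day before reading; nearly all actives have a fitted effect of over 55% in size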

Structure (SMILES)	Potency
CC=O	inactive
Cc1ccc(CO)cc1	inactive
Cc1cc([N+](=O)[O-])ccc1N	inactive
Clc1cc(Cl)cc(Cl)c1	inactive
Nc1nc2ccccc2[nH]1	inactive
NC(=O)c1ccccc1[N+](=O)[O-]	inactive
COc1ccc(N)c(C)c1	inactive
Oc1cccc(Nc2ccccc2)c1	inactive
O=C(O)c1cccc(Cl)c1Cl	inactive
O=C(O)CNC(=O)c1ccc(CO)o1	inactive
Nc1cccc2c(=O)[nH][nH]c(=O)c12	inactive
CCOc1cccc(N)c1	inactive
CCC(C)(C)C(=O)O	inactive
ICCc1ccccc1	inactive
COc1ccc(OC)cc1	inactive
FC(F)(F)c1cccc(Cl)c1	inactive
CCNS(=O)(=O)c1ccc(C)cc1	inactive
CCOc1ccccc1N	inactive
C=CC(=O)NC(C)C	inactive

Structure (SMILES)	Potency
Cc1ccc2cccnc2c1	inactive
CCCCCCO	inactive
CC(=O)Nc1ccccc1C	inactive
CC(C)(c1cc(Br)c(OCC(Br)CBr)c(Br)c1)c1cc(Br)c(OCC(Br)CBr)c(Br)c1 (stereo not drawn)	inactive
COc1ccc(N=[N+]([O-])c2ccc(OC)cc2)cc1	inactive
CNc1ccccc1	inactive
Oc1c(Cl)ccc(Cl)c1Cl	inactive
O=C(Cl)c1cccc([N+](=O)[O-])c1	inactive
CC(=C/C=C/C(C)=C/C=C/C=C(C)/C=C/C=C(C)/C=C/C(=O)O)/C=C/C(=O)O	inactive
Cc1cccc(C(=O)O)c1	inactive
Cc1ccc2ncccc2c1	inactive
Nc1cccc(C(F)(F)F)c1	inactive
O=Cc1ccc(C(=O)O)cc1	inactive
NC(=O)/N=N/C(N)=O	inactive
CC(=O)c1cccc([N+](=O)[O-])c1	inactive
CNC(=O)c1ccccc1	inactive
O=[N+]([O-])c1cccc(C(F)(F)F)c1	inactive
CCC(C)(C)OC	inactive
NC(N)=S	inactive

assay: Cell Viability - LYMP2-014 (AID 983); conditions: LYMP2-014 lymphoblastoid cells, viability qHTS; series mostly up to 92.2 µM;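 also: cells exposed to compound for 24 h at 37 °C; nearly all actives have a fitted effect of over 50% in size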
In short: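 Cells are plated at 2500/well and left 5 hr at 37 C. Compounds are added across a concentration range and incubated 24 hr at 37 C in complete medium. CellTiter-Glo is added, and luminescence is read after 30 min at room temperature.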

Structure (SMILES)	Potency
CC=O	inactive
Cc1ccc(CO)cc1	inactive
Cc1cc([N+](=O)[O-])ccc1N	inactive
Nc1nc2ccccc2[nH]1	inactive
NC(=O)c1ccccc1[N+](=O)[O-]	inactive
Oc1cccc(Nc2ccccc2)c1	inactive
O=C(O)c1cccc(Cl)c1Cl	inactive
O=C(O)CNC(=O)c1ccc(CO)o1	inactive
Nc1cccc2c(=O)[nH][nH]c(=O)c12	inactive
CCOc1cccc(N)c1	inactive
CCC(C)(C)C(=O)O	inactive
ICCc1ccccc1	inactive
COc1ccc(OC)cc1	inactive
FC(F)(F)c1cccc(Cl)c1	inactive
CCNS(=O)(=O)c1ccc(C)cc1	inactive
CCOc1ccccc1N	inactive
Cc1ccc2cccnc2c1	inactive

Structure (SMILES)	Potency
CCCCCCO	inactive
CC(=O)Nc1ccccc1C	inactive
CC(C)(c1cc(Br)c(OCC(Br)CBr)c(Br)c1)c1cc(Br)c(OCC(Br)CBr)c(Br)c1 (stereo not drawn)	inactive
COc1ccc(N=[N+]([O-])c2ccc(OC)cc2)cc1	inactive
CNc1ccccc1	inactive
Oc1c(Cl)ccc(Cl)c1Cl	inactive
CN(C)CCCNCCCN	inactive
ClC/C=C/CCl	inactive
O=C(Cl)c1cccc([N+](=O)[O-])c1	inactive
CC(=C/C=C/C(C)=C/C=C/C=C(C)/C=C/C=C(C)/C=C/C(=O)O)/C=C/C(=O)O	inactive
Cc1cccc(C(=O)O)c1	inactive
Cc1ccc2ncccc2c1	inactive
Nc1cccc(C(F)(F)F)c1	inactive
O=Cc1ccc(C(=O)O)cc1	inactive
NC(=O)/N=N/C(N)=O	inactive
CNC(=O)c1ccccc1	inactive
CCC(C)(C)OC	inactive

assay: Cell Viability - LYMP2-016 (AID 984); conditions: LYMP2-016 lymphoblastoid cell viability, qHTS; series mostly up to 92.2 µM;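 also: cells exposed to compound for 24 hours at 37 °C; nearly all actives have a fitted effect of over 55% in size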
In short: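 Cells were seeded at 2500 per well and rested 5 hr before a 24 hr compound exposure at 37 C. Viability was then gauged as cellular ATP by luciferase luminescence, with AC50 values fitted to the Hill equation.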

Structure (SMILES)	Potency
Cc1ccc(CO)cc1	inactive
Cc1cc([N+](=O)[O-])ccc1N	inactive
Nc1nc2ccccc2[nH]1	inactive
NC(=O)c1ccccc1[N+](=O)[O-]	inactive
COc1ccc(N)c(C)c1	inactive
O=C(O)c1cccc(Cl)c1Cl	inactive
O=C(O)CNC(=O)c1ccc(CO)o1	inactive
Nc1cccc2c(=O)[nH][nH]c(=O)c12	inactive
CCC(C)(C)C(=O)O	inactive
ICCc1ccccc1	inactive
COc1ccc(OC)cc1	inactive
FC(F)(F)c1cccc(Cl)c1	inactive
CCNS(=O)(=O)c1ccc(C)cc1	inactive
CCOc1ccccc1N	inactive
Cc1ccc2cccnc2c1	inactive
CCCCCCO	inactive

Structure (SMILES)	Potency
COc1ccc(N=[N+]([O-])c2ccc(OC)cc2)cc1	inactive
CNc1ccccc1	inactive
Oc1c(Cl)ccc(Cl)c1Cl	inactive
CN(C)CCCNCCCN	inactive
O=C(Cl)c1cccc([N+](=O)[O-])c1	inactive
CC(=C/C=C/C(C)=C/C=C/C=C(C)/C=C/C=C(C)/C=C/C(=O)O)/C=C/C(=O)O	inactive
Cc1cccc(C(=O)O)c1	inactive
Cc1ccc2ncccc2c1	inactive
Nc1cccc(C(F)(F)F)c1	inactive
O=Cc1ccc(C(=O)O)cc1	inactive
NC(=O)/N=N/C(N)=O	inactive
CC(=O)c1cccc([N+](=O)[O-])c1	inactive
CNC(=O)c1ccccc1	inactive
CCC(C)(C)OC	inactive
NC(N)=S	inactive
